Reference: PubChem BioAssay (NCI)
Values joined by “and” are separate entries in the source; they are usually repeats but may differ in a detail not shown here. Identical values can stand only once. About 83,000 compounds went through this panel and 20% of them were active in at least one assay; those are over-represented in the sample as a whole.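 Interpretation: 100, growth as untreated; towards 0, rising growth inhibition; 0, no net growth; 0 to -100, cell death. Compounds scoring below 10 were considered active.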 Unmarked numbers belong to inactive results. Active and inactive are the calls of the source.

Legend:
Experiment in all cases: NCI-60 one-dose screen, 48 h (100 = growth as untreated, 0 = no growth, -100 = all killed)
Conditions in all cases: 10 µM unless noted
[1] = system: NCI-H23 lung
[2] = system: NCI-H226 lung
[3] = system: NCI-H322M lung
[4] = system: HOP-62 NSCLC
[5] = system: NCI-H460 lung
[6] = system: HOP-92 NSCLC
[7] = system: NCI-H522 lung
[8] = system: A549/ATCC NSCLC
[9] = system: 786-0 renal
[10] = system: COLO 205 colon
[11] = system: DU-145 prostate
[12] = system: K-562 leukemia
[13] = system: MALME-3M melanoma
[14] = system: MDA-MB-231 breast
[15] = system: RXF 393 renal
[16] = system: SF-268 CNS
[17] = system: SF-295 CNS
[18] = system: SF-539 CNS
[19] = system: UACC-257 melanoma
[20] = system: M14 melanoma

Row | SMILES | growth [1] | growth [2] | growth [3] | growth [4] | growth [5] | growth [6] | growth [7] | growth [8] | growth [9] | growth [10] | growth [11] | growth [12] | growth [13] | growth [14] | growth [15] | growth [16] | growth [17] | growth [18] | growth [19] | growth [20]
1 | O=C(O)Cc1cc(=O)[nH]n(-c2ccccc2)c1=O | 108% | 98.1% | 109% | 106% | 109% | 98% | 95.4% | 95.6% | 108% | 110% | 115% | 100% | 113% | 101% | 109% | 96.8% | 97.4% | 99.1% | 98.2% | 106%
2 | COc1ccc(COC=O)cc1 | 97.3% | 100% | 99.1% | 98.4% | 104% | 109% | 95.5% | 106% | 103% | 108% | 98.7% | 96.5% | 102% | 112% | 110% | 95.9% | 101% | 105% | 98.5% | 104%
3 | CCC/C(=N/NC(N)=O)c1ccco1 | 99.1% | 96.1% | 96.5% | 79.7% | 104% | 82.7% | 76.3% | 93.4% | 89.7% | 107% | 109% | 104% | 83.8% | 100% | 105% | 102% | 98.4% | 93% | 98.6% | 97.6%
4 | O=C1c2ccccc2CN1c1ccccc1 | 94.2% | 98.8% | 107% | 107% | 103% | 104% | 74.7% | 91.4% | 94.7% | 105% | 115% | 94.2% | 118% | 95.4% | 105% | 107% | 104% | 102% | 103% | 100%
5 | COc1ccc(CCNC(=S)NN)cc1OC | 99.5% | 106% | 108% | 117% | 101% | 94.8% | 102% | 106% | 109% | 112% | 106% | 101% | 124% | 114% | 200% | 96% | 103% | 95% | 108% | 104%
6 | CC1(C)CC(=O)NC1=O | 96.5% | 99.6% | 94.2% | 101% | 108% | 114% | 96.8% | 99.3% | 97.6% | 113% | 109% | 94.8% | 102% | 106% | 97.7% | 100% | 108% | 93.5% | 101% | 95%
7 | CCOC(=O)NC(N)=O | 103% and 99% | 99.8% and 96.5% | 93% and 105% | 88.5% and 111% | 105% and 104% | 102% | 89.4% and 103% | 104% and 107% | 97.3% and 101% | 110% and 118% | 111% and 119% | 90.7% and 110% | 93.3% | 118% and 102% | 114% | 106% and 119% | 99.9% and 93.2% | 95.6% and 99.2% | 94% and 97.1% | 101%
8 | OCCSc1ccc(Cl)cc1 | 112% and 102% | 116% and 99.3% | 114% and 96% | 108% and 76.1% | 108% and 107% | 101% and 97.7% | 101% and 76.5% | 104% and 97% | 108% and 95.7% | 117% and 104% | 125% and 107% | 112% and 136% | 117% and 83.8% | 115% and 99.5% | 114% and 108% | 124% and 101% | 94.9% and 101% | 108% and 91.7% | 114% and 97.2% | 107% and 94.2%
9 | Nc1ccc2ccc(NS(=O)(=O)N3CCCCC3)cc2c1 | 43.8% | 15.2% | 50.9% | 35.4% | 7.56% (active) | 68% | 47.5% | 39.3% | 30.7% | -40.9% (active) | 12.7% | 8.04% (active) | 45.3% | 11.8% | 51.4% | 32.3% | 15.1% | -21.7% (active) | 87.7% | 11.2%
10 | CCOC(=O)c1ccc(C(=N)N)cc1 | 99% | 106% | 117% | 108% | 103% | 80.2% | 102% | 107% | 106% | 114% | 106% | 101% | 108% | 120% | 95.4% | 104% | 101% | 105% | 96.8% | 108%
11 | O=C1C2=C(Nc3cc(Cl)ccc3N2)OC1c1c[nH]c2ccc(COc3ccccc3)cc12 (stereo not given) | 59.3% | 2.7% (active) | 64.7% | -14.7% (active) | 59.7% | 42.3% | 54.8% | 74.2% | 38.8% | 111% | 73.7% | 79.7% | 74% | 59.5% | 43.9% | 30.4% | 33.5% | 53.8% | 80.3% | 94.2%
12 | O=C1C=CC(=O)N1Cc1ccco1 | 81.7% | 97.1% | 85.1% | 94.7% | 50.9% | 102% | 67.8% | 92.1% | 104% | 89.2% | 4.25% (active) | 94.1% | 94.5% | 84% | 68.6% | 89.7% | 72.2% | 108% | 104% | 85.3%
13 | Nc1nc(-c2ccccn2)cc(-c2cc(-c3ccccn3)nc(N)n2)n1 | 103% | 96.1% | 94.3% | 119% | 134% | 103% | 107% | 117% | 112% | 118% | 119% | 114% | 109% | 102% | 105% | 106% | 102% | 103% | 112% | 100%
14 | Nc1ccc(O)c(C(=O)O)c1 | 92.7% and 105% and 94.2% | 95.4% and 92.4% and 116% | 131% and 106% and 99.2% | 92.5% and 103% and 90.9% | 103% and 101% and 116% | 104% and 105% | 102% and 101% | 105% and 97% | 98.9% and 101% and 94.7% | 107% and 134% | 105% and 128% | 92.9% and 74.2% | 109% and 116% | 84.3% and 91.9% and 109% | 92.4% and 115% and 127% | 89.5% and 104% and 110% | 109% and 107% and 113% | 102% and 103% and 114% | 109% and 110% | 93.8% and 104% and 95.1%
